In PubChem BioAssay (NCATS):
Inconclusive results are not listed. Active and inactive are the calls of the source. Calls come from the whole dose curve; as a rule, active = well fitted curve in the direction sought with a large enough effect; inconclusive = small, poorly fitted or top-dose-only effect, or another doubt; inactive = no such curve, though single readings can be large; an effect the other way counts as inactive or inconclusive.

What was measured:
[1] = qHTS of pediatric cancer cell lines to identify multiple opportunities for drug repurposing: Primary screen for control Hh wild type fibroblast cells (AID 1347106);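 note: a drop in luminescence marks cytotoxicity and a rise apparent proliferation; nearly all actives have a fitted effect of over 55% in size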
How it was run: (§1)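 Cells (500-1,000/well) in growth media were settled 5 h at 37 degrees C, then given compounds for 48 h. Viability was read as CellTiter-Glo luminescence. Primary runs used MIPE at 11 points (0.78 nM-46 µM) and NPC at 8 points (0.59 nM-46 µM); follow-ups used 11 points.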

[2] = qHTS of pediatric cancer cell lines to identify multiple opportunities for drug repurposing: Primary screen for Rh30 cells (AID 1347107); note: nearly all actives have a fitted effect of over 75% in size
How it was run: as §1

[3] = qHTS of pediatric cancer cell lines to identify multiple opportunities for drug repurposing: Primary screen for Rh41 cells (AID 1347108);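 note: luminescence drop marks cytotoxic hits; nearly all actives have a fitted effect of over 70% in size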
How it was run: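 Quantitative HTS format: each compound titrated (MIPE 11 points from 0.78 nM, NPC 8 points from 0.59 nM) onto cells plated 5 hours earlier. After 48 h at 37 degrees C, CellTiter-Glo luminescence was recorded.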

Measured: Potency
Note: series mostly up to about 46 µM.

COc1cc(O)c(C(=O)c2ccccc2)cc1S(=O)(=O)O
inactive: [1] | [2] | [3]

Cc1cccc(C)c1NC(=O)c1ccccc1C(=O)O
inactive: [1] | [2] | [3]

COc1cc(C)nc(-n2nc(C)cc2OC)n1
inactive: [1] | [2] | [3]

CCCCCCCCCCCCCCCCO
inactive: [1] | [2] | [3]

Cc1nc(-c2ccc(Cl)cc2)oc1COC(C)(C)C(=O)O
inactive: [1] | [2] | [3]

CCCCCCCCCCCCCCCC(=O)O
inactive: [1] | [2] | [3]

Cc1ccc(O)c([C@H](CCN(C(C)C)C(C)C)c2ccccc2)c1
inactive: [1] | [2] | [3]

CC(=O)N[C@@H](CCC(=O)O)C(=O)O
inactive: [1] | [2] | [3]

COc1cc(NS(=O)(=O)c2ccc(N)cc2)ncn1
inactive: [1] | [2] | [3]

Cc1ccc(-c2ncc(Cl)cc2-c2ccc(S(C)(=O)=O)cc2)cn1
inactive: [1] | [2] | [3]

CC(=O)OCC1=C(C(=O)O)N2C(=O)[C@@H](NC(=O)CSc3ccncc3)[C@H]2SC1
inactive: [1] | [2] | [3]

COc1cc(N)c(Cl)cc1C(=O)NC1CCN(Cc2ccccc2)CC1
inactive: [1] | [2] | [3]

COP(=O)(OC)OC(c1ccc(Cl)cc1)P(=O)(OC)OC (stereo unspecified)
inactive: [1] | [2] | [3]

O=C(Nc1ccc([N+](=O)[O-])cc1)Nc1ccc([N+](=O)[O-])cc1
inactive: [1] | [2] | [3]

CCCCc1cc2ccccc2c(OCCN(C)C)n1
inactive: [1] | [2] | [3]

CCOC(=O)c1c(N)sc2c1CCN(Cc1ccccc1)C2
inactive: [1] | [2] | [3]

COc1ccc(C(=O)c2ccccc2O)c(O)c1
inactive: [1] | [2] | [3]

Cc1ccc(S(=O)(=O)NC(=O)NC2CCCC2)cc1
inactive: [1] | [2] | [3]

COc1cc(C(=O)N2CCCCCCC2)cc(OC)c1OC
inactive: [1] | [2] | [3]

CCN(CC)CCOC(=O)C1(c2ccccc2)CCCC1
inactive: [1] | [2] | [3]

COc1ccc(C(Cl)=C(c2ccc(OC)cc2)c2ccc(OC)cc2)cc1
inactive: [1] | [2] | [3]

C[C@@H](O)[C@H]1C(=O)N2C(C(=O)O)=C(S[C@@H]3CN[C@H](CNS(N)(=O)=O)C3)[C@H](C)[C@H]12
inactive: [1] | [2] | [3]

Nc1ccc(S(=O)(=O)Nc2cnc3ccccc3n2)cc1
inactive: [1] | [2] | [3]

CN1CCC(OC(c2ccccc2)c2ccccc2)CC1
inactive: [1] | [2] | [3]

CCc1oc2ccccc2c1C(=O)c1cc(Br)c(O)c(Br)c1
inactive: [1] | [2] | [3]

CC(=O)Nc1ccc(CC(=O)O)cc1
inactive: [1] | [2] | [3]

FC(F)(F)C(F)(F)C(F)(F)C(F)(F)C(F)(F)C(F)(F)C(F)(F)C(F)(F)Br
inactive: [1] | [2] | [3]

NC(=O)c1ccccc1O
inactive: [1] | [2] | [3]

N#CCC(=O)NN
inactive: [1] | [2] | [3]

CC(=O)OCC(=O)[C@H]1CC[C@H]2[C@@H]3CCC4=CC(=O)CC[C@]4(C)[C@H]3CC[C@]12C
inactive: [1] | [2] | [3]

CC(C)(Cc1c[nH]c2ccccc12)NCC(O)COc1ccccc1C#N (stereo unspecified)
inactive: [1] | [2] | [3]

NS(=O)(=O)c1cc(C(=O)O)cc(N2CCCC2)c1Oc1ccccc1
inactive: [1] | [2] | [3]

CCC(C(=O)OCCOCCN(CC)CC)c1ccccc1 (stereo unspecified)
inactive: [1] | [2] | [3]

C#C[C@]1(O)CC[C@H]2[C@@H]3CCC4=CC(=O)CC[C@@H]4[C@H]3CC[C@@]21CC
inactive: [1] | [2] | [3]

NC1CCN(c2nc3c(cc2F)c(=O)c(C(=O)O)cn3-c2ccc(F)cc2F)C1 (stereo unspecified)
inactive: [1] | [2] | [3]

CC(=O)NCCCCCC(=O)O
inactive: [1] | [2] | [3]

CC(C)Cc1ccc(CC(=O)O)cc1
inactive: [1] | [2] | [3]

COc1ccccc1N1CCN(CCCCNC(=O)c2ccc(-c3ccc(C(C)=O)cc3)cc2)CC1
inactive: [1] | [2] | [3]

COc1ccc(/C=N/NC(=O)c2ccncc2)cc1OC
inactive: [1] | [2] | [3]

Nc1nc(N)c(-c2ccccc2)s1
inactive: [1] | [2] | [3]

N[C@H](C(=O)O)[C@@H](O)c1ccc(O)c(O)c1
inactive: [1] | [2] | [3]

CC1(COc2ccc(CC3SC(=O)NC3=O)cc2)CCCCC1 (stereo unspecified)
inactive: [1] | [2] | [3]
